A selection: hits, their analogues and other compounds. The true share with any hit is near 4.6%.
SKKanGAS inh: inhibitors of SKKanGAS S. pyogenes growth in kanamycin (SK-promoter or general growth effect) | 300,000 compounds, 1.3% hits | BacTiter-Glo, 6 h | inhibition, % at 7.5 µM;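 active = mean replicate score, as percent of positive control median, at least 50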;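 note: strain carries kanamycin resistance gene driven by streptokinase promoter and grows in 40 µg/ml kanamycin; loss of luminescence reflects streptokinase promoter inhibition or plain growth inhibition; 0% = median of DMSO wells and 100% = positive control at its reference dose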
tim23-1 inh: growth inhibitors of tim23-1 mutant yeast. inhibition, % at 20 µM. S. cerevisiae tim23-1 growth, BacTiter-Glo luminescence, 24 h. 330,000 compounds, 1.3% hits;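 active = growth inhibition of the mutant yeast at or above 50%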;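 note: temperature-sensitive mutant grown at 25 °C; plate controls were DMSO-treated mutant yeast for no effect and medium wells lacking yeast for full effect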
tim10-1 inh: tim10-1 yeast growth inhibition; S. cerevisiae tim10-1 ts strain growth, BacTiter-Glo, 24 h; inhibition, % at 20 µM; 330,000 compounds, 2.2% hits;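 active = inhibition of at least 40%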;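 note: mutant grown at 25 °C; 0% = DMSO wells with yeast and 100% = wells holding no yeast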
PfHsp90 set2: growth inhibition of yeast expressing Plasmodium Hsp90 | S. cerevisiae expressing PfHsp90, BacTiter-Glo ATP, 48 h; yeast lacking PDR1 and PDR3 efflux regulators | inhibition, % at 9.4 µM | 310,000 compounds, 0.32% hits | AID 504621;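 active = every replicate shows inhibition above about 80%, whatever the replicate mean, limit read from the data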;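 note: 0% = DMSO neutral controls and 100% = 20 µM radicicol positive controls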
TIM10 inh: TIM10 yeast growth inhibition; S. cerevisiae TIM10 strain growth, BacTiter-Glo luminescence, 24 h; inhibition, % at 10 µM; 330,000 compounds, 1.4% hits; AID 463195;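 active = inhibition of 40% or more at the single tested concentration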;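 note: wild-type TIM10 isogenic control strain grown at permissive 25 °C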
V-ATPase pHluor: alters yeast V-ATPase proton transport. AID 504577. 350,000 compounds, 0.37% hits. response, % at 10 µM. S. cerevisiae, pHLuorin cytosolic pH fluorescence; in the data active = response mostly above about 7.3%, no sharp cut-off; inactive = mostly below about 5.4%; note: actives read high
VATPase regulator: modulates yeast V-ATPase proton transport. shares compounds with V-ATPase pHluor. S. cerevisiae pHLuorin cytosolic pH. response, % at 10 µM. 980 compounds, 2% hits; in the data active = response above about 24%;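 note: plate controls were vehicle wells for no effect and positive control wells for full effect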
Active calls of the source: *.

`CC(Oc1cccc2cccnc12)C(=O)N/N=C/c1ccc2c(c1)OCO2` (stereo not drawn) gave SKKanGAS inh -0.8, tim23-1 inh 32.4, tim10-1 inh 19.2, PfHsp90 set2 -15.6, TIM10 inh -4.3, V-ATPase pHluor 7.0* and VATPase regulator 1.6.
For C=CCNCCOc1c(C)cc(C)cc1Cl the results were SKKanGAS inh 1.2, tim23-1 inh 11.9, tim10-1 inh 10.1, PfHsp90 set2 1.0, TIM10 inh -4.3, V-ATPase pHluor 7.7* and VATPase regulator 2.7.
For O=C(CCN1CCOCC1)NC1CCCN(Cc2ccccc2F)C1 (stereo not drawn) the results were SKKanGAS inh -1.6, tim23-1 inh -11.4, tim10-1 inh -10.7, PfHsp90 set2 -30.2, TIM10 inh -2.5 and V-ATPase pHluor 1.5.
O=C(Nc1ccc(Br)cc1)c1cc(-c2ccncc2)nc2ccccc12 was read as tim23-1 inh 18.0, tim10-1 inh 6.8, PfHsp90 set2 8.9, TIM10 inh -8.3 and V-ATPase pHluor 2.1.
`COc1cc(/C=C2\SC(=S)N(NS(=O)(=O)c3ccc(C)cc3)C2=O)cc(OC)c1OC` gave SKKanGAS inh 26.6, tim23-1 inh 27.3, tim10-1 inh 9.5, PfHsp90 set2 -31.6, TIM10 inh 11.7 and V-ATPase pHluor 5.7.
`Cn1cccc1C(=O)OCC(=O)N1CCN(c2ccccc2)CC1` gave tim23-1 inh -10.4, tim10-1 inh -13.1, TIM10 inh -17.5, V-ATPase pHluor 9.8* and VATPase regulator 2.7.
For COc1cc(C(O)P(=O)(OC2CCCCC2)c2ccc(N(C)C)cc2)cc(OC)c1OC (stereo not drawn) the results were SKKanGAS inh -7.5, tim23-1 inh 5.6, tim10-1 inh 15.5, TIM10 inh 17.6 and V-ATPase pHluor -0.6.
`CCCNC(=S)N1CCN(C)CC1` gave SKKanGAS inh -5.9, tim23-1 inh 0.9, tim10-1 inh 5.0, PfHsp90 set2 10.6, TIM10 inh -15.8, V-ATPase pHluor 8.2* and VATPase regulator -4.8.
`CCc1ccc(/C(C)=N/NC(=O)CNC(=O)/C=C/c2ccco2)cc1` gave SKKanGAS inh -0.9, tim23-1 inh 7.5, tim10-1 inh 6.9, PfHsp90 set2 -25.9, TIM10 inh 13.3, V-ATPase pHluor 24.7* and VATPase regulator 0.2.
Screening Cc1ccc(S(=O)(=O)C=CS(=O)(=O)c2ccc(C)cc2)cc1 returned V-ATPase pHluor 20.1* and VATPase regulator 114.8*.
`O=C(c1ccccc1)N1CN2CN(C(=O)c3ccccc3)CC([N+](=O)[O-])(C2)C1` gave SKKanGAS inh 0.7, tim23-1 inh 7.5, tim10-1 inh 14.5, PfHsp90 set2 -3.9, TIM10 inh 11.8, V-ATPase pHluor 46.1* and VATPase regulator -2.9.
`CCc1nccn1-c1cc(C(C)(C)C)nc2c(-c3ccc(Cl)cc3)cnn12` gave SKKanGAS inh 7.6, tim23-1 inh 19.8, tim10-1 inh 37.8, PfHsp90 set2 -6.5, TIM10 inh 25.0 and V-ATPase pHluor -2.9.
Screening O=C(O)CCN1C(=O)C2C3CC(C2C1=O)C1C(c2ccccc2)c2sc(=O)n(-c4ccccc4)c2SC31 (stereo not drawn) returned SKKanGAS inh 13.7, tim23-1 inh 18.3, tim10-1 inh 25.5, PfHsp90 set2 -7.9, TIM10 inh 3.0, V-ATPase pHluor 9.2* and VATPase regulator 3.0.
Screening N#Cc1ccc(C(=O)Nc2ccc([N+](=O)[O-])cc2)c(F)c1 returned SKKanGAS inh 5.4, tim23-1 inh -2.3, tim10-1 inh -18.1, PfHsp90 set2 14.5, TIM10 inh 3.7 and V-ATPase pHluor 2.0.
For O=C(CSc1n[nH]c(-c2ccco2)n1)Nc1ccccc1Cl the results were SKKanGAS inh 0.1, tim23-1 inh 12.2, tim10-1 inh 8.4, PfHsp90 set2 3.7, TIM10 inh 18.0, V-ATPase pHluor 12.0* and VATPase regulator -2.5.
c1ccc(COCCCn2cc(-c3ccccc3)nn2)cc1 was read as SKKanGAS inh -12.9, tim23-1 inh -3.0, tim10-1 inh 0.1, TIM10 inh -4.1, V-ATPase pHluor 10.4* and VATPase regulator -2.3.
For O=S1(=O)C=C(SCCN2CCCCC2)c2ccccc21 the results were SKKanGAS inh -10.3, tim23-1 inh -2.5, tim10-1 inh -0.2, PfHsp90 set2 0.8, TIM10 inh -7.0, V-ATPase pHluor -2.4 and VATPase regulator 2.7.
Screening CSc1ccc(CN2CCC(n3nccc3NC(=O)c3ccccc3C)CC2)cc1 returned SKKanGAS inh 3.8, tim23-1 inh -8.7, tim10-1 inh -1.8, PfHsp90 set2 -4.1, TIM10 inh -10.2 and V-ATPase pHluor -1.5.
Screening CC1(C)Cc2c(cnn2-c2ccccc2)-c2c1c1ccccc1n2CC(O)CBr (stereo not drawn) returned SKKanGAS inh 36.6, tim23-1 inh 30.6, tim10-1 inh 21.2, PfHsp90 set2 -17.4, TIM10 inh 12.6 and V-ATPase pHluor 5.9.
Screening CCn1cc([N+](=O)[O-])c(C(=O)Nc2nc3ccc(OC)cc3s2)n1 returned SKKanGAS inh -5.2, tim23-1 inh 16.5, tim10-1 inh 23.5, PfHsp90 set2 10.6, TIM10 inh 27.6 and V-ATPase pHluor -1.1.
CCOC(=O)C1CCN(C(=O)CN(c2cccc(C(F)(F)F)c2)S(C)(=O)=O)CC1 was read as SKKanGAS inh 9.9, tim23-1 inh 7.4, tim10-1 inh 7.8, PfHsp90 set2 13.1, TIM10 inh 10.8, V-ATPase pHluor 12.3* and VATPase regulator 1.2.
Screening N=c1c2c(-c3ccccc3)c(-c3ccccc3)n(Cc3ccco3)c2ncn1CCCO returned SKKanGAS inh 2.7, tim23-1 inh 3.5, tim10-1 inh 26.4, TIM10 inh 18.9 and V-ATPase pHluor 4.0.
Screening c1ccc(CSC2=NCCCN2)cc1 returned SKKanGAS inh -0.2, tim23-1 inh 9.6, tim10-1 inh 14.3, PfHsp90 set2 15.7, TIM10 inh -18.3, V-ATPase pHluor 2.4 and VATPase regulator 0.3.
For CCCOC(=O)c1ccc(-c2ccc(C=O)o2)cc1 the results were SKKanGAS inh 8.8, tim23-1 inh 33.2, tim10-1 inh 30.0, PfHsp90 set2 -5.1, TIM10 inh 7.9, V-ATPase pHluor 8.2* and VATPase regulator 4.5.
`C=CCc1cccc(/C=N/NC(=O)CCCNc2ccc(C)cc2)c1O` gave SKKanGAS inh 16.1, PfHsp90 set2 6.3 and V-ATPase pHluor -0.5.
Cc1ccc(/C=N/NC(=O)Nc2ccccc2)o1 was read as SKKanGAS inh -3.2, tim23-1 inh 6.0, tim10-1 inh 9.9, PfHsp90 set2 9.2, TIM10 inh 8.3, V-ATPase pHluor 37.8* and VATPase regulator 1.3.
For CCCCOc1ccc(C(=O)NCCOc2cccc(OC)c2)cc1 the results were SKKanGAS inh -6.1, tim23-1 inh 29.7, tim10-1 inh 36.3, PfHsp90 set2 -7.9, TIM10 inh -1.6 and V-ATPase pHluor -4.2.

Screening data from PubChem BioAssay.
